Screening results: PubChem, National Center for Advancing Translational Sciences (NCATS)
HCV inhibitor = blocks hepatitis C virus | Huh7.5.1 HCVcc-Cre infection, luciferase reporter, 44 h | Potency, µM (titrated, usually from 41.8 µM), for inactives: top-dose activity change, negative = inhibition, actives largely listed as inhibitors | 340,000 tested, 3.4% active | AID 651820; note: potency is the fitted concentration of half-maximal effect; % is set by controls: 0 for no effect and ±100 for the full control effect
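After 44 h co-culture of compound, cells and HCVcc-Cre (~0.5 moi), substrate is added for 15 min at room temperature and luciferase measured over 15 sec. Cells were seeded at 1,000/well and pre-cultured 4 h.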
CHX counter = counter-screen hit for Shiga toxin inhibitors, cycloheximide. max response, %. 300,000 tested, 12% active. cell reporter, cycloheximide protein synthesis inhibition counterscreen; in the data active = max response mostly above about 13%, no sharp cut-off; inactive = mostly below about 14%; note: read at 38.3 µM for the half of the compounds with a filed dose; 0% is about no effect
AMA1-RON2 inh = disrupts binding of P. falciparum AMA1 to RON2; 360,000 tested, 0.2% active; Potency, µM (titrated, usually from 58.2 µM), for the others: at the top dose activity change, negative = inhibition, hits mostly inhibitors; AlphaScreen AMA1-biotinylated RON2 peptide binding; AID 720542;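 note: potency is the fitted concentration of half-maximal effect; 0% = vehicle wells and -100% = peptide control; nearly all actives have a fitted effect of over 45% in size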
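AMA1 (3D7) with his tag at 25 nM final met compounds first, then biotinylated RON2 peptide at 25 nM; detection used donor plus acceptor beads, 10 µg/mL apiece, read by AlphaScreen after 30 min at room temperature.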
Pf growth 96h = inhibits malaria parasite growth, 96 h; P. falciparum luciferase reporter growth, 96 h; Potency, µM (series often up to 28.7 µM), without a hit: top-dose activity change, negative = inhibition, most hits filed as inhibitors; 320,000 tested, 6.9% active; note: potency is the fitted concentration of half-maximal effect; % is set by controls: 0 for no effect and ±100 for the full control effect
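Luminescence readout: decreased luciferase signal marks inhibited growth of reporter-expressing P. falciparum in infected red cells (2% hematocrit, 0.05% parasitemia final), exposed to compound two generations (96 h, 37 C, 5% CO2).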
Shiga toxin inh = Shiga toxin inhibition. Vero cells, Shiga toxin protein synthesis inhibition reporter. inhibition, % at 38.7 µM. 290,000 tested, 9.2% active; in the data active = inhibition mostly above about 28%, no sharp cut-off; inactive = mostly below about 43%; note: 0% is about no effect
Pf growth 48h = P. falciparum growth inhibition at 48 hours (one generation). Potency, µM (highest dose often 28.7 µM), for inactives: at the top dose activity change, negative = inhibition, actives largely listed as inhibitors. P. falciparum luciferase growth in erythrocytes, 48 h. AID 504832. 310,000 tested, 5.9% active; note: potency is the fitted concentration of half-maximal effect; % is set by controls: 0 for no effect and ±100 for the full control effect
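Parasite viability was followed by luminescence of a genomically integrated firefly luciferase. Cultures held 0.1% parasitemia at 2% hematocrit (final), incubated under 5% CO2 at 37 C.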
* marks the source's active call; other numbers are inactive results; ? = inconclusive; nt = no result shown; [ ] = dose if it differs, or a comment. In the library only some 21% were active in any assay of this set; here they are far more common. Unless noted, calls come from the whole dose curve; as a rule, active = well fitted curve in the direction sought with a large enough effect; inconclusive = small, poorly fitted or top-dose-only effect, or another doubt; inactive = no such curve, though single readings can be large; an effect the other way counts as inactive or inconclusive.

SMILES | HCV inhibitor | CHX counter | AMA1-RON2 inh | Pf growth 96h | Shiga toxin inh | Pf growth 48h
C[C@@H](C(=O)O)c1ccc(C(=O)c2ccccc2)s1 | nt | nt | nt | -14%[12.8 µM] | nt | 6%[12.8 µM]
Cn1nc(C(F)(F)F)c2cc(NC(=O)OCc3ccc(F)cc3)sc21 | 10µM* | 6 | -14% | ? | 5 | -31%
O=C(Nc1ccc(N2CCOCC2)c(S(=O)(=O)Nc2ccccc2Cl)c1)c1ccc(=O)[nH]n1 | 24% | nt | 14% | nt | nt | nt
CN(CC(=O)NCCc1ccc(Cl)cc1)S(=O)(=O)c1cccs1 | 2% | 22* | -9% | -1% | 34* | 4%
COc1ccc2cc(C(=O)CS(=O)(=O)c3ccccc3)c(=O)oc2c1 | 15% | 21 | 4% | 12µM* | 25 | -3%
C=CCc1cccc2cc(C(=O)Nc3ccc(F)cc3)c(=O)oc12 | -4% | 11* | -1% | 0% | 0 | 6%
COc1cccc(N/C(C)=C/C(=O)c2ccc(Br)cc2)c1 | ? | 21 | 15% | -22% | 32 | 191%
Cn1cc(C(=O)N2CCc3ccccc32)cn1 | -5% | 22* | 7% | 85% | 49* | 97%
COC(=O)C[C@@H]1CC[C@H](NC(=O)c2cnccn2)[C@@H](CO)O1 | nt | nt | 1% | nt | nt | nt
CCn1c(C)nc2cc(C(=O)N/N=C(\C)c3ccccc3O)ccc21 | 10µM* | 31* | 109% | -6% | 85* | 21%
O=[N+]([O-])c1ccc(C=CC=Cc2ccccc2)cc1 | nt | nt | -20% | nt | nt | nt
O=C(NC1=NC2CCCCC2N1)c1ccccc1 (stereo unspecified) | 19% | 34* | 2% | nt | 97* | 192%
CCCOC1CCCN(C(=O)c2cc(COc3ccc(F)c(F)c3)on2)C1 (stereo unspecified) | -18% | 44* | -6% | ? | 109* | -1%
Cc1onc(-c2ccccc2Cl)c1NC(=O)NCc1cccs1 | 24% | -2 | 0% | ? | 27 | ?
Cc1cc(C)cc(OCC(=O)Nc2ccc3c(c2)C(=O)c2ccccc2C3=O)c1 | 5% | 20* | -2% | 12% | 46* | 31%
O=C(CCN1C(=O)C2C3C=CC(C3)C2C1=O)NCCc1ccccc1Cl (stereo unspecified) | 22% | 14* | 7% | -28% | 28* | 19%
COC(=O)c1ccc(S(=O)(=O)c2ccc([N+](=O)[O-])cc2)cc1 | -7% | -2 | -2% | 14% | -1 | 27%
O=C(CN1CCN(S(=O)(=O)c2ccc(F)c(Cl)c2)CC1)N1CCc2ccccc2C1 | ? | nt | 9%[11.6 µM] | nt | nt | nt
CCc1noc(C)c1C(=O)Nc1cc(Cl)ccc1N1CCOCC1 | ? | nt | 2% | -13% | nt | ?
CCCc1ccc(NC(C)C(=O)Nc2ccc(S(=O)(=O)N3CCOCC3)cc2)cc1 (stereo unspecified) | ? | nt | -18% | 5.2µM* | nt | ?
COc1ccc(C(CNC(=O)c2ccc(-c3ccccc3)cc2)N(C)C)cc1OC (stereo unspecified) | ? | 10* | -24% | ? | 34 | ?
CCOCCCN1CC(=O)N2[C@@H](Cc3c([nH]c4ccccc34)C2(C)C)C1=O | 7% | -5 | -6% | 4% | -6 | -17%
Oc1c(CN2CCCCC2)ccc2cccnc12 | 10µM* | nt | -93% | nt | nt | nt
COc1ccc(-c2cnc(N)nc2-c2ccc(OC)cc2O)cc1 | ? | -3 | 0% | 33% | -11 | 7%
COCCNC(=S)N(C)[C@H]1C[C@H]2c3cc(Oc4ccccc4C)ccc3CCN2C(=O)[C@H]1[C@H](C)O | nt | nt | -1% | nt | nt | nt
SMILES | HCV inhibitor | CHX counter | AMA1-RON2 inh | Pf growth 96h | Shiga toxin inh | Pf growth 48h
C=CCNC(=O)C1CC2Cn3c(nc4cc(Cl)c(Cl)cc43)C2N1C (stereo unspecified) | 17% | nt | -2% | 43% | nt | -27%
O=S(=O)(c1ccc(Cl)cc1)N1CCN(c2ncnc3sccc23)CC1 | ? | nt | 16% | nt | nt | nt
O=C(Cc1nc(=O)c2ccccc2s1)Nc1ccccc1 | -2% | 59* | 14% | 102% | 67* | 194%
COc1cccc(-c2nnc(SCC(=O)NCc3ccc4c(c3)OCO4)n2Cc2ccco2)c1 | -6% | -6 | 11% | 6.6µM* | -6 | nt
COc1cc(C(=O)Oc2ccccc2/C=N/NC(=O)c2ccc(Cl)cc2Cl)cc(OC)c1OC | ? | 23* | -13% | ? | 26* | 6.6µM*
O=c1ccc(-c2nc3ccccc3n2C(CCc2ccccc2)c2nc3ccccc3[nH]2)c[nH]1 (stereo unspecified) | nt | nt | -7% | nt | nt | nt
COc1ccc(NC(=O)C2CC(=O)N(c3ccccc3Cl)C2)c(OC)c1 (stereo unspecified) | 1% | -5 | 9% | 15% | -6 | -5%
CC(C)NC1=C(Cl)C(=O)c2ccccc2C1=O | ? | 21* | ? | 0.93µM* | 43 | nt
CCC1(c2ccccc2)NC(=O)N(CC(=O)Nc2ccc(N3CCCC3)cc2C)C1=O (stereo unspecified) | ? | nt | -26% | 1% | nt | ?
Cc1cccc(S(=O)(=O)NC(=O)C2(C)CCN2C(=O)CCC2CCCC2)c1 (stereo unspecified) | nt | nt | 10% | nt | nt | nt
Cc1ccc2nc(SCC(=O)Nc3ccc4c(c3)OCCO4)[nH]c2c1 | -17% | 26* | -12% | 15% | 30 | nt
COc1ccccc1CC(NC(C)=O)C(=O)NC1CCN(C(=O)Nc2ccccc2F)CC1 (stereo unspecified) | 7% | -7 | 2% | 0% | 17 | -6%
COC(=O)c1ccc2nc(-c3ccco3)c(Cc3ccccc3)n2c1 | nt | nt | -6% | nt | nt | nt
Cn1c(O)c(N=NC(N)=S)c2ccccc21 | nt | nt | nt | 12µM* | nt | ?
CCOC(=O)Cc1nnc(NC(=O)CCc2ccccc2)s1 | 12% | -2 | -4% | 38% | -4 | 4%
CC1(C(=O)NCc2ccccc2)CN(S(C)(=O)=O)CC(=O)N1CCc1c[nH]c2ccccc12 (stereo unspecified) | nt | nt | -4% | nt | nt | nt
Cc1nc(SCC(=O)N2CCOCC2)c2c3c(sc2n1)CCC3 | 32% | nt | -8% | nt | nt | nt
CCCCC(=O)OCC(=O)c1[nH]c(C)c(C(=O)OCC)c1C | -3% | 31* | -2% | nt | 84* | 17%
CC(C)n1nc(C(=O)OCC(=O)c2c[nH]c3ccccc23)c2ccccc2c1=O | ? | 10 | -7% | 6.6µM* | -5 | nt
